A short description of assay [1]: ATG_ERE_CIS: Attagene CIS-FACTORIAL HepG2 Assay for Estrogen Response Element (ERE) (AID 2282940). Particulars: HepG2 ERE cis-reporter, Attagene RNA transcript; actives raise or lower the signal. In a few lines: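 Human liver cells (HepG2) bearing transiently transfected, promoter-regulated reporter units were exposed 24 h. Reporter mRNA induction was detected by capillary electrophoresis of labelled RT-PCR products and fitted bidirectionally to DMSO.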

Assay [2] concerns the target Steroid hormone receptor ERR1 (Homo sapiens) (UniProt P11474). Put plainly: ATG_ERRa_TRANS: Attagene TRANS-FACTORIAL HepG2 Assay for human Estrogen-Related Receptor alpha (ERRa) (AID 2282971; active means hit-call score of the fitted dose curve at least 0.9, where 1 is the maximum). The note with it: HepG2 Attagene TRANS reporter, ERRa transactivation. A digest of the protocol:
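Signal gain relative to DMSO for an ERRa-Gal4 chimeric receptor, read as reporter mRNA by RT-PCR/capillary electrophoresis. Human HepG2 liver cells, transient multiplex reporter transfection, 24 h chemical exposure.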

Assay [3] concerns the target Estrogen-related receptor gamma (Homo sapiens) (UniProt P62508). Nature of the assay: ATG_ERRg_TRANS: Attagene TRANS-FACTORIAL HepG2 Assay for human Estrogen-Related Receptor gamma (ERRg) (AID 2282977; active means hit-call score of the fitted dose curve at least 0.9, where 1 is the maximum;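 further: hits increase reporter signal over DMSO so potencies reflect activators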). Particulars: HepG2 Attagene TRANS reporter, ERRg transactivation. In a few lines:
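Readout: fluorescent reporter-mRNA fragments resolved by capillary electrophoresis after RT-PCR and HpaI cut. Cells: transiently transfected HepG2 carrying GAL4-UAS reporters driven by exogenous NR-Gal4 chimeras, dosed 24 h. Activity fitted upward relative to DMSO baseline.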

Assay [4] addresses human Retinoic Acid Receptor beta (RARb), RARB (gene 5915) (UniProt P10826). Put plainly: ATG_RARb_TRANS: Attagene TRANS-FACTORIAL HepG2 Assay for human Retinoic Acid Receptor beta (AID 2283004; active means hit-call score of the fitted dose curve at least 0.9, where 1 is the maximum). A digest of the protocol: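 Fluorescent capillary-electrophoresis detection of GAL4-UAS reporter mRNA defines the endpoint, with induction over DMSO-treated wells scored as activity. Transiently transfected human hepatoma HepG2 cells expressing exogenous NR–Gal4 proteins are exposed to test chemicals for 24 h.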

Assay [5] concerns the target human Retinoic Acid Receptor gamma (RARg), RARG (gene 5916) (UniProt P13631). Nature of the assay: ATG_RARg_TRANS: Attagene TRANS-FACTORIAL HepG2 Assay for human Retinoic Acid Receptor gamma (RARg) (AID 2283009; active means hit-call score of the fitted dose curve at least 0.9, where 1 is the maximum;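 further: AC50 is for reporter induction above DMSO meaning RARg activation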). In a few lines: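 Readout: reporter transcript levels via RT-PCR, 6-FAM primer-extension labelling, HpaI digestion and capillary electrophoresis. Cells: HepG2 carrying transfected RARg-GAL4 chimera plus UAS reporter set. Dosing 24 h; DMSO negative control.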

Read-out in assay [6]: Pselectin, SELP (gene 6403)
Put plainly: BSK_4H_Pselectin: BioMAP Diversity Plus: 4H Assay for Pselectin Biomarker Activity (AID 2283026). Particulars: primary human endothelial cells (HUVEC); actives raise or lower the signal. In a few lines: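 HUVEC, 24 h chemical exposure; P-selectin read by ELISA. Bidirectional curve fit vs DMSO baseline; gain or loss of signal scored.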

Read-out in assay [7]: serum amyloid A (SAA), SAA1 (gene 6288)
Put plainly: BSK_CASM3C_SAA: BioMAP Diversity Plus: CASM3C Assay for serum amyloid A (SAA) Biomarker Activity (AID 2283049).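 Further: SAA protein level quantified by ELISA.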 The note with it: primary human coronary artery smooth muscle cells; actives raise or lower the signal.

Read-out in assay [8]: Interferon-gamma inducible Protein 10 (IP10), CXCL10 (gene 3627)
Nature of the assay: BSK_hDFCGF_IP10: BioMAP Diversity Plus: hDFCGF Assay for Interferon-gamma inducible Protein 10 (IP10) Biomarker Activity (AID 2283053). The note with it: primary human foreskin fibroblasts; actives raise or lower the signal. A digest of the protocol:
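ELISA read-out of IP-10 (CXCL10) from primary human skin fibroblasts, 24 h after compound addition. Gain or loss of signal versus DMSO baseline, bidirectional curve fitting.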

Read-out in assay [9]: Vascular cell adhesion molecule 1 (VCAM1), VCAM1 (gene 7412)
Nature of the assay: BSK_CASM3C_VCAM1: BioMAP Diversity Plus: CASM3C Assay for Vascular cell adhesion molecule 1 (VCAM1) Biomarker Activity (AID 2283055).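 Further: VCAM-1 protein level quantified by ELISA on the cells.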 Particulars: primary human coronary artery smooth muscle cells; actives raise or lower the signal.

Read-out in assay [10]: Macrophage colony-stimulating factor (MCSF), CSF1 (gene 1435)
Nature of the assay: BSK_hDFCGF_MCSF: BioMAP Diversity Plus: hDFCGF Assay for Macrophage colony-stimulating factor (MCSF) Biomarker Activity (AID 2283060). The note with it: AC50: primary human foreskin fibroblasts, actives raise or lower the signal unless noted; outcome: primary human foreskin fibroblasts, actives raise or lower the signal unless noted. A digest of the protocol: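 fibroblasts (human foreskin, primary), 24 h post-dose; M-CSF by ELISA; bidirectional fit, DMSO = baseline.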

Assay [11] has as its target Aryl hydrocarbon receptor (Homo sapiens) (UniProt P35869). Nature of the assay: ATG_Ahr_CIS: Attagene CIS-FACTORIAL HepG2 Assay for human Aryl Hydrocarbon Receptor (Ahr) (AID 2282930). The note with it: HepG2 AhR cis-factorial reporter transcription; actives raise or lower the signal. A digest of the protocol:
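Transient MRTU transfection of HepG2 → 24 h compound exposure → total RNA, oligo(dT) RT → PCR, 6-FAM extension, HpaI cut → CE fluorescence. DMSO = baseline; bidirectional curve fit.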

The target in assay [12] is Oxysterols receptor LXR-beta (Homo sapiens) (UniProt P55055). Nature of the assay: ATG_LXRb_TRANS: Attagene TRANS-FACTORIAL HepG2 Assay for human Liver X Receptor beta (LXRb) (AID 2282981; active means hit-call score of the fitted dose curve at least 0.9, where 1 is the maximum). Particulars: HepG2 Attagene TRANS GAL4-LXRb reporter, mRNA. In a few lines: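 After 24 h of chemical treatment, transfected HepG2 cells yield total RNA; reporter cDNA is PCR-amplified, FAM-labelled, HpaI-cut and run on capillary electrophoresis. Signal reflects chimeric LXRb-Gal4 activity on GAL4-UAS reporters.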
Oxysterols receptor LXR-beta (Homo sapiens), sequence (P55055 whole entry, looked up, the tested form may be a part): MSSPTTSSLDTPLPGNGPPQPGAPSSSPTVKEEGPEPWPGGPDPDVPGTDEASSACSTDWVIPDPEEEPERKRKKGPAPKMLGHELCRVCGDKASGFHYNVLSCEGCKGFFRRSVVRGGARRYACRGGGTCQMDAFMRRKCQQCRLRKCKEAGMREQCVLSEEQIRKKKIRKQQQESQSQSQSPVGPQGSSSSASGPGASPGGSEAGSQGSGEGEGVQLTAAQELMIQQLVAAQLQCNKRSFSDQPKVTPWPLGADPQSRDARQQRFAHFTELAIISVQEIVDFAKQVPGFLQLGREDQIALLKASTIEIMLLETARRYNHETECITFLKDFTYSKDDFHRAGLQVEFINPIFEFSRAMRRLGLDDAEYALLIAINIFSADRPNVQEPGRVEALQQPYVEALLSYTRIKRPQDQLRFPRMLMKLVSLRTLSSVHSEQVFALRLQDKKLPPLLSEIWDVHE

Assay [13] addresses Estrogen receptor beta (Homo sapiens) (UniProt Q92731). Put plainly: OT_ER_ERbERb_0480: Odyssey Thera (OT) 8-hour HEK293T Protein-Complementation Assay for Estrogen Receptor-beta/-beta Homodimer (AID 2283357; active means hit-call score of the fitted dose curve at least 0.9, where 1 is the maximum;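 further: active means signal gain over DMSO baseline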). A digest of the protocol:
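ER-beta LBD homodimer PCA stably expressed in HEK293T; 8 h compound exposure, then formaldehyde fixation and Draq5 staining. Gain in nuclear/cytoplasmic fluorescence intensity versus DMSO vehicle, read on laser scanning cytometer.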

For assay [14] the target is unchanged. Nature of the assay: OT_ER_ERbERb_1440: Odyssey Thera (OT) 24-hour HEK293T Protein-Complementation Assay for Estrogen Receptor-beta/-beta Homodimer (AID 2283380; active means hit-call score of the fitted dose curve at least 0.9, where 1 is the maximum;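 further: scored as signal increase over DMSO baseline for both agonists and antagonists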). A digest of the protocol:
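Fluorescence increase, nuclear for agonists or whole-cell for antagonists, relative to DMSO vehicle, quantified by laser scanning cytometer after fixation and Draq5 staining. Readout from 24 h treatment of HEK293T cells carrying complementation-paired ER beta LBD (aa 310-547).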

Assay [15] concerns the target Retinoic acid receptor RXR-alpha (Homo sapiens) (UniProt P19793). Put plainly: OT_NURR1_NURR1RXRa_1440: Odyssey Thera (OT) 24-hour HEK293T Protein Complementation Assay for Nurr1/retinoid X receptor (RXR) (AID 2283386; active means hit-call score of the fitted dose curve at least 0.9, where 1 is the maximum). A digest of the protocol:
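Fluorescence PCA read-out; HEK293T; 24 h post-dose; bait/prey fused to reporter fragments; gain-of-signal fit vs DMSO negative control.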

Assay [16] addresses Peroxisome proliferator-activated receptor gamma (Homo sapiens) (UniProt P37231). Put plainly: OT_PPARg_PPARgSRC1_0480: Odyssey Thera (OT) 8-hour Protein-Complementation Assay for Peroxisome Proliferator-activated Receptor Gamma / SRC-1 Co-activator (AID 2283387; active means hit-call score of the fitted dose curve at least 0.9, where 1 is the maximum;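 further: nuclear to cytoplasmic split Venus YFP fluorescence ratio reporting PPARg SRC-1 interaction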). A digest of the protocol: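 HEK293T transiently transfected with PPARg and SRC-1 fused to Venus YFP fragments, compounds 8 h at 37C. Fixed, Draq5-stained cells imaged; nuclear/cytoplasmic 488 nm fluorescence ratio over at least 350 cells per image; gain fitted versus DMSO.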

Assay [17] can be described thus: ACEA_AR_agonist_AUC_viability: ACEA Biosciences xCELLigence Real-Time Cell Analysis on Androgen Receptor Agonism for Viability (AID 2283775; active means hit-call score of the fitted dose curve at least 0.9, where 1 is the maximum). A digest of the protocol: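 Viability endpoint from xCELLigence impedance in 22Rv1 prostate cells at 80 h. Eight-point series, 100 uM maximum final.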
Assay [18] is described as follows: ACEA_AR_antagonist_AUC_viability: ACEA Biosciences xCELLigence Real-Time Cell Analysis on Androgen Receptor Antagonism for Viability (AID 2283776; active means hit-call score of the fitted dose curve at least 0.9, where 1 is the maximum;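 further: area under impedance growth curve at 80 h after dosing as viability; hits lower the growth signal relative to DMSO meaning cytotoxicity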). A digest of the protocol:
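22Rv1 human prostate cancer cells were seeded on electrode plates, monitored overnight, then exposed to eight 1:4 dilutions from 100 uM final. Impedance-based growth kinetics at 80 h gave an AUC viability endpoint normalized to DMSO.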

Assay [19] in a line: CCTE_Harrill_HTTr_Viability_MCF7: CCTE's 6-hour Cell Viability Assessment for the High-Throughput Transcriptomics (HTTr) Platform, in MCF-7 cells cultured in DMEM + 10% fetal bovine serum, Harrill Lab (AID 2284010). In a few lines:
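PI exclusion, high-content imaging; 8-pt dilution series, 6 h exposure; bidirectional fit vs DMSO (neg. ctrl/baseline); gain of signal = loss of membrane integrity.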

Assay [20] in a line: CCTE_Harrill_HTTr_Apoptosis_MCF7: CCTE's 6-hour Apoptosis Assessment for the High-Throughput Transcriptomics (HTTr) Platform, in MCF-7 cells cultured in DMEM + 10% fetal bovine serum, Harrill Lab (AID 2284011). A digest of the protocol:
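Apoptosis in MCF-7 cells grown in DMEM with 10% fetal bovine serum was scored after a six hour exposure by high content imaging of caspase-3/7 activation (CellEvent Caspase 3/7 Green), with DMSO serving as negative control and baseline.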

Results on 13 molecules are retold here after PubChem BioAssay (EPA / NIEHS).

Each structure is given as a SMILES string. Inconclusive results are not listed. The source holds several records for some structures; these can differ, active in one and inactive in another. Calls of active or inactive are those of the source. How the source made its calls, unless noted: active means hit-call score of the fitted dose curve at least 0.9, where 1 is the maximum; inactive means score below 0.9.

Aryl hydrocarbon receptor (Homo sapiens), sequence (P35869 whole entry, looked up): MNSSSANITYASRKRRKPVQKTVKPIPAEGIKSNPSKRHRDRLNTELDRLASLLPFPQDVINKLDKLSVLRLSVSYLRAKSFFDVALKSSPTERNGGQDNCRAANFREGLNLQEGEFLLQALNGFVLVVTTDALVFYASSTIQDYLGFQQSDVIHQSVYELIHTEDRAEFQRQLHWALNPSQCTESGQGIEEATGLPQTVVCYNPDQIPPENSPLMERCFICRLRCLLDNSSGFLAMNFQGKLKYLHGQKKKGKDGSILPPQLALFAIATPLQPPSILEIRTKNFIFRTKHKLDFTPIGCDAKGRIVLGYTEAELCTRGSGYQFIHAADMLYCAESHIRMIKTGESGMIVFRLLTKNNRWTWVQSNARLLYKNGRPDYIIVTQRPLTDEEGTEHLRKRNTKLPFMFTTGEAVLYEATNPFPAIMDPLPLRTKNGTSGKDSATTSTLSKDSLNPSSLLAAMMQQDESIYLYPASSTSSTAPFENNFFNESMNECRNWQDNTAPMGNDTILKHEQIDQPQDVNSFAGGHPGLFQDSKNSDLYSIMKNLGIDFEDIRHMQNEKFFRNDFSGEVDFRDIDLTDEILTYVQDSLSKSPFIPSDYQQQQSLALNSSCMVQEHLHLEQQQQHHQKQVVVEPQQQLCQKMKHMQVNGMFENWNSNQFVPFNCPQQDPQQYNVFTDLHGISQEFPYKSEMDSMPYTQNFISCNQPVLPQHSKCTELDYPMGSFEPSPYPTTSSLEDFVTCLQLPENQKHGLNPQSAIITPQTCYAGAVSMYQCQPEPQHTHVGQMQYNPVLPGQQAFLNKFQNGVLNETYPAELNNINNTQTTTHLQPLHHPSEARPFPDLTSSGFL
Estrogen-related receptor gamma (Homo sapiens), sequence (P62508 whole entry, looked up, the tested form may be a part): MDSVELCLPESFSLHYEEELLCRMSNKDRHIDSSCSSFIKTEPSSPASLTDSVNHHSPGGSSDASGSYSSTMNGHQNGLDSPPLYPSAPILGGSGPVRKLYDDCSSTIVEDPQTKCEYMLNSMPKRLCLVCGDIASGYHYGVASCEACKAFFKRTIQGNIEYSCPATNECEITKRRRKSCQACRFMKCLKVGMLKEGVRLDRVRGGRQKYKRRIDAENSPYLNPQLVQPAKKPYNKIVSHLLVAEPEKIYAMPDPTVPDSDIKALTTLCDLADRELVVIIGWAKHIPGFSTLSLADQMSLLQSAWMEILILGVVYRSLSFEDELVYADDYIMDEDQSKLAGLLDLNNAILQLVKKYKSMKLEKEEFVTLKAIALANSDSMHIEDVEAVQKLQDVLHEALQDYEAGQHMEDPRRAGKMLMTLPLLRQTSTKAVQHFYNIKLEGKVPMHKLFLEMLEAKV
human Retinoic Acid Receptor beta (RARb), RARB (gene 5915), sequence (P10826 whole entry, looked up, the tested form may be a part): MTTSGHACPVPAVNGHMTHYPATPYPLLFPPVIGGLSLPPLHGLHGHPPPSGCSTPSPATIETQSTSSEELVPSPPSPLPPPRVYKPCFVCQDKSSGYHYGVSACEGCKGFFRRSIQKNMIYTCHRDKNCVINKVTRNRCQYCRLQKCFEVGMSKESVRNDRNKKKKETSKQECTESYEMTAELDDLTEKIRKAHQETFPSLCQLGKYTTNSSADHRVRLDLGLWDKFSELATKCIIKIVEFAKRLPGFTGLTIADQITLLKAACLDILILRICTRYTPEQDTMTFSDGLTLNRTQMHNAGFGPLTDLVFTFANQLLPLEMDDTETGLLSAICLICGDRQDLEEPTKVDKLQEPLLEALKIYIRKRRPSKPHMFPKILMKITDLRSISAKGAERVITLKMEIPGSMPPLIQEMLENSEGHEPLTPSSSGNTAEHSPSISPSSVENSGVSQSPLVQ
Estrogen receptor beta (Homo sapiens), sequence (Q92731 whole entry, looked up, the tested form may be a part): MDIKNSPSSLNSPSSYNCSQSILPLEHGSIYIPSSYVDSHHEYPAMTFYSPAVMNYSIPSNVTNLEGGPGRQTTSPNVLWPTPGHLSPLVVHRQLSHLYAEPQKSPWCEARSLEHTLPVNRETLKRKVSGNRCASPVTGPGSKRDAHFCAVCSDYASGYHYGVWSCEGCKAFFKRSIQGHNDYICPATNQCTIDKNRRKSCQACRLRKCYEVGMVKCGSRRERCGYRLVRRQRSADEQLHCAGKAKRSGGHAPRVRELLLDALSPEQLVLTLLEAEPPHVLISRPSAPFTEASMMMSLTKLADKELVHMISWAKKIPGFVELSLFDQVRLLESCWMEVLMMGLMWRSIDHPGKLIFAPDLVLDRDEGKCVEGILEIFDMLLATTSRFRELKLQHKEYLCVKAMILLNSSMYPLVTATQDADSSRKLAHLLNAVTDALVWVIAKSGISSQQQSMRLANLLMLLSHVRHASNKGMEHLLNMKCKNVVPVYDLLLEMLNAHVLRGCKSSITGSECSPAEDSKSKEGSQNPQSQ
Peroxisome proliferator-activated receptor gamma (Homo sapiens), sequence (P37231 whole entry, looked up, the tested form may be a part): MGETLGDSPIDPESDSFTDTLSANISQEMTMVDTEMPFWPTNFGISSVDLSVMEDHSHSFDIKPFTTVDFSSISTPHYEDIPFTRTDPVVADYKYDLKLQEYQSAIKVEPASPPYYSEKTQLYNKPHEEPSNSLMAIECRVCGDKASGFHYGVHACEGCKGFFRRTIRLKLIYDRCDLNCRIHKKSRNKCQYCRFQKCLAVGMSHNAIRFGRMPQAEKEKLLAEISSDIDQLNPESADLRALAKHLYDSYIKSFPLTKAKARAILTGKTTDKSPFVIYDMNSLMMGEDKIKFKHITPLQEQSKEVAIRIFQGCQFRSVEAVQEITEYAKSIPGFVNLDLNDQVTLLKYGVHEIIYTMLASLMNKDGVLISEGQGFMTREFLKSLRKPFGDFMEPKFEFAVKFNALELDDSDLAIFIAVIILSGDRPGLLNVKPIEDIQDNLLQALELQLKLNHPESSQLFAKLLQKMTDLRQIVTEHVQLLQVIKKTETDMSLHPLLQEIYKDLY
human Retinoic Acid Receptor gamma (RARg), RARG (gene 5916), sequence (P13631 whole entry, looked up, the tested form may be a part): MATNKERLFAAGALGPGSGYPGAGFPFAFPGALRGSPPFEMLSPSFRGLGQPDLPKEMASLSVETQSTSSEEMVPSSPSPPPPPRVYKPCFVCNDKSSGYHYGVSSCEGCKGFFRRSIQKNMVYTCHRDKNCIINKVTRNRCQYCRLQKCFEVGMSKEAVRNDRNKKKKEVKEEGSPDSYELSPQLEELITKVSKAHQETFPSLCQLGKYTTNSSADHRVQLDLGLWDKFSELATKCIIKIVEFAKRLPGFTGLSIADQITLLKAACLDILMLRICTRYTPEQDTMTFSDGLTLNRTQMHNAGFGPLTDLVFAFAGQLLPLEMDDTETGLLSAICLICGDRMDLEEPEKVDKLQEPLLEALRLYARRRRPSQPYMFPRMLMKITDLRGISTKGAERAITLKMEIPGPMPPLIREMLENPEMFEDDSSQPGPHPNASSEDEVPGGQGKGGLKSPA
Retinoic acid receptor RXR-alpha (Homo sapiens), sequence (P19793 whole entry, looked up, the tested form may be a part): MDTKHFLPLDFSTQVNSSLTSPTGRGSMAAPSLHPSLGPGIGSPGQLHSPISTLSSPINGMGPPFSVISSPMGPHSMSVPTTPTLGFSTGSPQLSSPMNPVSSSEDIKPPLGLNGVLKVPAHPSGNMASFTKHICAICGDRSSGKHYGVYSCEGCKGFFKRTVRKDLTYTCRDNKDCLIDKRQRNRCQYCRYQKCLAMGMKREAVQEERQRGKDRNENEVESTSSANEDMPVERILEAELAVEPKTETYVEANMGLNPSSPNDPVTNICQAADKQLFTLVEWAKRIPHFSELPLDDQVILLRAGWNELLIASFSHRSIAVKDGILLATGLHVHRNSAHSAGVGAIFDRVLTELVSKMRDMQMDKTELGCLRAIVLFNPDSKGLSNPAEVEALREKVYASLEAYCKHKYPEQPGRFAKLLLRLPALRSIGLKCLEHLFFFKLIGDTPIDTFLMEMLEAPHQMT
Steroid hormone receptor ERR1 (Homo sapiens), sequence (P11474 whole entry, looked up, the tested form may be a part): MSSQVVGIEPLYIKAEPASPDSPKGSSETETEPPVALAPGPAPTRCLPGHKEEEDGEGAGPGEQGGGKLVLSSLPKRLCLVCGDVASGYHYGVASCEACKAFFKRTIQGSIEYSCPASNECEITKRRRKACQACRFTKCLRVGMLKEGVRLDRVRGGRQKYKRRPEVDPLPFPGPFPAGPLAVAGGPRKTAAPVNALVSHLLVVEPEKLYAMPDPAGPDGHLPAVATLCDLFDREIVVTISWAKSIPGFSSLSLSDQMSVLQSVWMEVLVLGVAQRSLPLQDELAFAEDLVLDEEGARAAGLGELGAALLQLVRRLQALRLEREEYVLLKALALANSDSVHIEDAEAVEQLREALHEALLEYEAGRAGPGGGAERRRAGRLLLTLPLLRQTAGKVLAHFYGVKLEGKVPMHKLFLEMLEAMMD

`CCCCCCCCCCCCCCCCCC[N+](C)(C)C`: the result in assay [1] and in assay [7] was inactive. Moreover, the AC50 was 33.8 µM (active) in assay [2]; 25 µM (active) in assay [3]; 15.7 µM (active) in assay [4]; 34.4 µM (active) in [5]; 1.34 µM (active) in assay [6]; 2.67 µM (active) in assay [8]. The concentration at half-maximal activity (AC50) in assay [9] was 3.73 µM (active); in assay [10] it was 3.11 µM (active).
Take `CC(=O)c1nccs1`: the AC50 in [1] was 4.94 µM (active). The molecule was called inactive in [4].
Consider `Cc1cc(C)c(S(=O)(=O)O)cc1N=Nc1cc(S(=O)(=O)O)c2ccccc2c1O`, for which, in [11], the AC50 is 42.4 µM (active). The molecule was called inactive in assay [12], in [13], in assay [14], in [15], in assay [16] and in [17]. The outcome in assay [18] was inactive.
For the molecule `O=C(O)c1cc(Cl)cc(Cl)c1O`, the AC50 in assay [11] was 79 µM (active). Besides, the call in assay [3], in assay [19] and in assay [20] was inactive.
On to `COc1ccccc1OCC(O)CO` (stereo unspecified), for which the call in assay [11] was inactive.
For `CCCN[C@H]1CCc2nc(N)sc2C1`, the molecule was classed as inactive in assay [11] and in assay [12].
As for `CC1=NN(c2cc(Cl)c(S(=O)(=O)O)cc2Cl)C(=O)C1N=Nc1ccc(S(=O)(=O)O)cc1` (stereo unspecified), the result in assay [11], in [12], in [16] and in [18] was inactive.
On to `CC(O)(P(=O)(O)O)P(=O)(O)O`, for which, in [11], the result was inactive.
Turning to `OCCN(CCO)c1cccc(Cl)c1`, the outcome in assay [11] was inactive.
In the case of `CC1=C(CC(=O)O)c2cc(F)ccc2/C1=C\c1ccc(S(C)=O)cc1` (stereo unspecified), in assay [11], the AC50 was 3.48 µM (active). Besides, the result in assay [19] and in [20] was inactive.
As for `NC(=O)c1ccc(N)cc1`, the molecule was classed as inactive in assay [1] and in assay [3].
Take `C/C=C(\C)C(=O)OCC/C=C\CC`: in [4], the result was inactive.
As for `CN(C)Cc1cc(C(C)(C)C)c(O)c(C(C)(C)C)c1`, the molecule was classed as inactive in [3], in [12], in [6], in assay [7], in assay [8] and in [9]. Besides, the half-maximal activity concentration (AC50) in assay [6] is 1.56 µM (active); in [7], 5.92 µM (active); in assay [8] it was 12.8 µM (active); in assay [9], 0.15 µM (active); in assay [10], 18.3 µM [setting not given] (active). Further, in assay [10], the outcome is “inactive [setting not given]”.

The AC50 is the concentration giving half of the maximal activity seen.
